The source of these data is article PMC5540273 (PLoS ONE, 2017).

Test systems include S6K1; SBK1; SGK2; SGK3; SGK; SIK2; SIK; SLK; SNRK; SRC; SRMS; SRPK1; SRPK2.
Details in all cases: concentration: 1 μM, replicates: in singlicate; n = 1
For test [1], the system named is T1, RSK2(Kin.Dom.1-N-terminal).
T1 construct: gene RPS6KA3

Test [2] concerns T2, RSK2(Kin.Dom.2-C-terminal).
T2 construct: gene RPS6KA3

The subject of test [3] is T3, RSK3(Kin.Dom.1-N-terminal).
T3 construct: gene RPS6KA2

Test [4] deals with T4, RSK3(Kin.Dom.2-C-terminal).
T4 construct: gene RPS6KA2

The test system of test [5] is T5, RSK4(Kin.Dom.1-N-terminal).
T5 construct: gene RPS6KA6

Test [6] has as its system T6, RSK4(Kin.Dom.2-C-terminal).
T6 construct: gene RPS6KA6

Another test concerns T7, SNARK.
T7 construct: gene NUAK2
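Further: KINOMEscan kinase panel screen.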

With `Cc1nnc(-c2ccc3ncc(-c4ccc(S(C)=O)cc4)n3c2)o1` (stereo not drawn), the “%Inh” value came to 7% in [1]; 4% in test [2]; 0% in test [3]; 31% in test [4]; 0% in test [5]; 19% in test [6]. For the same compound, the “%Inh” value amounted to 0% in the test on S6K1; 0% in the test with SBK1; 13% in the test on SGK2; 0% in the test on SGK3; 0% with SGK; 0% with SIK2. The “%Inh” value in the test with SIK is on record as 9%; with SLK, 14%; with SNARK, 0%; with SNRK, 2%; in the test with SRC, 0%; in the test with SRMS it was 0%. For the same compound, the “%Inh” value with SRPK1 and in the test with SRPK2 was 0% in each case.
On to `CCc1ccnc(/C=C/c2n[nH]c3cc(Sc4ccccc4C(=O)NC)ccc23)c1`, for which the “%Inh” value in [1] is on record as 8%; in test [2] it was 0%; in test [3] it was 13%; in test [4], 6%; in [5] it was 18%; in [6], 12%. The “%Inh” value came to 6% in the test with S6K1; 16% in the test on SBK1; 0% in the test on SGK2; 24% in the test on SGK3; 0% in the test with SGK; 0% with SIK2. Also, the “%Inh” value is reported as 0% in the test on SIK; 0% in the test with SLK; 10% with SNARK; 0% in the test with SNRK; 4% in the test on SRC; 100% in the test with SRMS. The “%Inh” value in the test on SRPK1 worked out at 53%; in the test with SRPK2 it was 0%.
For `CC(=O)Nc1ccc(COc2ccc(Nc3ccnc4cc(-c5ccccn5)ccc34)cc2)cc1.Cl` [GW440148], the “%Inh” value was 0% in test [1]; 6% in test [2]; 3% in test [3]; 11% in test [4]; 0% in test [5]; 26% in test [6]. Also, the “%Inh” value with S6K1 is on record as 0%; in the test with SBK1, 0%; in the test with SGK2 it was 0%; in the test with SGK3, 8%; in the test with SGK, 0%; in the test with SIK2, 0%. For the same compound, the “%Inh” value is 4% in the test with SIK; 0% in the test on SLK; 15% with SNARK; 0% with SNRK; 29% in the test with SRC; 88% with SRMS. Also, the “%Inh” value with SRPK1 is 46%; with SRPK2, 12%.
Regarding `COC(=O)Nc1nc2cc(Oc3ccc(NC(=O)Nc4cc(F)ccc4F)cc3)ccc2[nH]1.Cl` [GW701424], the “%Inh” value amounted to 5% in [1]; 1% in [2]; 8% in [3]; 13% in test [4]; 0% in [5]; 18% in test [6]. Besides, the “%Inh” value came out at 2% with S6K1; 6% in the test on SBK1; 0% in the test on SGK2; 12% with SGK3; 2% in the test on SGK; 0% in the test with SIK2. Moreover, the “%Inh” value in the test with SIK came to 0%; with SLK, 9%; in the test with SNARK, 0%; in the test with SNRK, 0%; in the test on SRC it was 0%; with SRMS, 0%. The “%Inh” value with SRPK1 stood at 0%; in the test on SRPK2, 29%.
Consider `CCCCCc1nc2c(N)ncnc2n1CCCCC` [SKF-97255], for which the “%Inh” value in [1] amounted to 32%; in test [2], 0%; in [3], 0%; in test [4] it was 7%; in test [5], 20%; in [6] it was 0%. For the same compound, the “%Inh” value in the test on S6K1 turned out to be 13%; in the test on SBK1, 0%; with SGK2, 0%; in the test with SGK3 it was 0%; in the test with SGK, 0%; in the test on SIK2, 1%. Further, the “%Inh” value with SIK was 8%; with SLK it was 8%; in the test on SNARK it was 0%; with SNRK, 0%; with SRC, 14%; in the test with SRMS it was 25%. Besides, the “%Inh” value in the test with SRPK1 came out at 0%; in the test with SRPK2, 11%.
As to `CN(C1=C(c2ccccc2)C(=O)NC1=O)c1ccccc1` [SB-334860], the “%Inh” value in [1] was 4%; in test [2], 23%; in [3] it was 14%; in [4], 0%; in test [5] it was 0%; in test [6], 8%. Moreover, the “%Inh” value is given as 2% in the test on S6K1; 2% with SBK1; 0% in the test on SGK2; 16% in the test with SGK3; 0% in the test on SGK; 5% in the test on SIK2. In addition, the “%Inh” value in the test on SIK is given as 7%; in the test on SLK it was 10%; with SNARK it was 23%; in the test with SNRK, 0%; in the test on SRC, 5%; in the test with SRMS, 0%. Moreover, the “%Inh” value is recorded as 10% in the test on SRPK1 and 0% in the test with SRPK2.
As to `CCc1nc(-c2cccc(C)c2)c(-c2ccnc(NCc3ccccc3)c2)s1`, the “%Inh” value in test [1] turned out to be 0%; in test [2], 0%; in [3], 0%; in test [4] it was 2%; in [5], 0%; in test [6], 53%. For the same compound, the “%Inh” value in the test on S6K1 is 4%; in the test with SBK1 it was 0%; in the test on SGK2, 4%; with SGK3, 0%; with SGK it was 2%; in the test with SIK2, 10%. Further, the “%Inh” value in the test with SIK worked out at 5%; in the test on SLK, 7%; in the test on SNARK it was 0%; with SNRK, 0%; with SRC, 7%; in the test with SRMS it was 1%. Also, the entries for the “%Inh” value with SRPK1 and in the test with SRPK2 were 1% and 0%, respectively.
`NCC(NC(=O)c1cc(-c2cn[nH]c2)c(-c2ccnc3[nH]ccc23)s1)c1ccccc1.O=C(O)C(F)(F)F.O=C(O)C(F)(F)F` (stereo not drawn) [GSK1325775]: the “%Inh” value is given as 35% in test [1]; 6% in test [2]; 7% in [3]; 0% in [4]; 21% in test [5]; 8% in test [6]. The “%Inh” value in the test on S6K1 is 53%; with SBK1 it was 84%; in the test with SGK2 it was 79%; with SGK3, 81%; in the test on SGK it was 74%; in the test on SIK2, 0%. The “%Inh” value in the test with SIK is 0%; in the test with SLK, 0%; with SNARK, 92.2%; in the test with SNRK, 0%; in the test with SRC it was 0%; in the test with SRMS, 0%. In addition, the “%Inh” value in the test with SRPK1 is 81%; with SRPK2, 22%.
Turning to `CSc1ccc(-c2cc3ncnc(SCC(=O)O)c3s2)cc1`, the “%Inh” value in [1] came out at 0%; in test [2] it was 0%; in test [3], 0%; in test [4], 20%; in test [5], 0%; in [6] it was 19%. The “%Inh” value with S6K1 was 0%; in the test on SBK1, 0%; in the test on SGK2, 0%; with SGK3 it was 6%; in the test with SGK it was 0%; in the test on SIK2, 0%. Further, the “%Inh” value in the test with SIK was determined as 25%; in the test on SLK, 0%; in the test on SNARK, 0%; in the test on SNRK, 0%; with SRC, 0%; with SRMS it was 0%. In addition, the “%Inh” value with SRPK1 came out at 0%; in the test with SRPK2, 100%.
Turning to `Nc1nc(-c2ccc3c(N)n[nH]c3c2)cc(N2CCCC2)n1` [GSK2227430], the “%Inh” value is recorded as 0% in [1]; 0% in test [2]; 20% in [3]; 17% in test [4]; 0% in [5]; 0% in test [6]. Moreover, the “%Inh” value was 0% in the test on S6K1; 8% with SBK1; 0% with SGK2; 8% in the test with SGK3; 0% in the test with SGK; 0% in the test with SIK2. Also, the “%Inh” value is given as 0% in the test with SIK; 0% in the test on SLK; 3% in the test on SNARK; 0% with SNRK; 0% in the test on SRC; 0% in the test with SRMS. The “%Inh” value in the test on SRPK1 came to 4%; with SRPK2, 0%.
In the case of `N#Cc1c(N2CCOCC2)sc(-c2ccn[nH]2)c1-c1ccc(Cl)cc1`, the “%Inh” value in test [1] is on record as 9%; in test [2], 0%; in test [3], 13%; in test [4], 2%; in test [5], 2%; in test [6], 10%. Besides, the “%Inh” value in the test on S6K1 was found to be 7%; with SBK1 it was 35%; with SGK2 it was 23%; in the test with SGK3, 8%; in the test with SGK it was 23%; with SIK2, 4%. The “%Inh” value came out at 13% in the test with SIK; 17% in the test on SLK; 5% in the test on SNARK; 12% in the test on SNRK; 0% in the test with SRC; 0% in the test with SRMS. The “%Inh” value in the test with SRPK1 and with SRPK2 was 0% in each case.
Regarding `CN1c2ccc(CNc3ccc(F)cc3)cc2-c2c(cnn2C)S1(=O)=O`, the “%Inh” value in test [1] turned out to be 23%; in [2] it was 41%; in [3], 3%; in test [4] it was 8%; in test [5], 5%; in test [6], 0%. In addition, the “%Inh” value is given as 0% in the test on S6K1; 0% in the test on SBK1; 100% with SGK2; 0% in the test with SGK3; 0% in the test on SGK; 0% in the test on SIK2. Further, the “%Inh” value in the test with SIK, with SLK, in the test on SNARK, in the test on SNRK, in the test with SRC and in the test on SRMS was 0% in each case. The “%Inh” value with SRPK1 amounted to 0%; with SRPK2, 21%.
Consider `CNc1ncnc2[nH]ncc12` [SKF-18355], for which the “%Inh” value is reported as 46% in test [1]; 0% in [2]; 5% in [3]; 22% in test [4]; 16% in [5]; 0% in test [6]. The “%Inh” value in the test with S6K1 is recorded as 24%; in the test on SBK1 it was 0%; in the test on SGK2 it was 0%; with SGK3, 0%; with SGK, 6%; in the test on SIK2, 0%. Further, the “%Inh” value turned out to be 0% in the test with SIK; 10% in the test on SLK; 0% in the test on SNARK; 0% in the test with SNRK; 17% in the test on SRC; 22% in the test on SRMS. Moreover, the “%Inh” value in the test on SRPK1 and in the test with SRPK2 was 0% each time.
Consider `COc1ccc(Nc2ncc(C#N)c(Nc3ccccc3C(N)=O)n2)cc1N1CCN(C)CC1.Cl` [GSK1558669], for which the “%Inh” value in [1] was found to be 100%; in test [2] it was 7%; in [3], 99.7%; in test [4] it was 11%; in [5], 100%; in [6] it was 50%. The “%Inh” value with S6K1 is 99.9%; in the test with SBK1, 93.9%; with SGK2, 58%; in the test with SGK3, 95.3%; with SGK it was 87%; in the test on SIK2, 96.4%. The “%Inh” value with SIK is 98.7%; in the test on SLK it was 100%; in the test with SNARK it was 99.8%; in the test with SNRK it was 85%; with SRC it was 100%; in the test with SRMS it was 99.5%. Moreover, the “%Inh” value in the test with SRPK1 worked out at 99.9%; with SRPK2, 66%.
Turning to `O=c1cc(N2CCOCC2)nc2n(Cc3cccc(Cl)c3Cl)c(C3CC3)nn12` [GSK2358994], the “%Inh” value in [1] was 0%; in test [2], 18%; in [3], 0%; in test [4] it was 17%; in test [5], 0%; in test [6] it was 21%. Also, the “%Inh” value with S6K1 is 15%; in the test with SBK1, 0%; in the test with SGK2 it was 20%; with SGK3, 0%; with SGK it was 30%; in the test with SIK2 it was 0%. Also, the “%Inh” value is reported as 0% in the test on SIK; 46% with SLK; 0% in the test on SNARK; 0% in the test with SNRK; 22% with SRC; 0% in the test with SRMS. Also, the results for the “%Inh” value with SRPK1 and in the test on SRPK2 were 17% and 0%, respectively.
